# From PubChem
# IL1B secr inh – inflammasome signaling inhibition, IL-1 beta readout; THP-1 LPS/ATP IL-1B secretion, AlphaLISA, 16 h; hits give low values; activity change, % at 57.5 µM; 4.7% of 360,000 active; AID 743279; in the data active = activity change below about -50%; inconclusive = mostly about -30% to -49%
#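 Secreted IL-1B measured by AlphaLISA bead assay after 16 h compound exposure of THP-1 cells; compounds (final up to 57.5 uM) added 1 h before LPS (250 ng/mL) and ATP (1.25 mM) stimulation; lower signal means less secretion.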
# HT1080-NT tox – kills 2HG-producing HT-1080-NT fibrosarcoma cells; HT-1080-NT fibrosarcoma viability, CellTiter-Glo ATP luminescence, 48 h; Potency, µM (titrated, usually from 46.1 µM), without a hit: top-dose activity, negative = less viability, actives largely listed as cytotoxic; 1.6% of 360,000 active; AID 686970;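 also: NT is the 2HG producing partner of a matched IDH1 knockdown line; potency is read from the fitted curve at half-maximal effect; 0% = DMSO-treated cells and -100% = media-only wells without cells; nearly all actives have a fitted effect of over 55% in size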
#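 A 48-hour cytotoxicity screen used HT-1080-NT cells plated 2 hours before compound delivery. ATP-based CellTiter-Glo luminescence measured viability, normalized to DMSO and no-cell controls.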
# HT1080 IDH1KD tx – kills HT-1080 cells with IDH1 knockdown; AID 686971; 2% of 360,000 active; HT-1080 IDH1 knockdown viability, ATP luminescence, 48 h; Potency, µM (series often up to 46.1 µM), for the others: at the top dose activity, negative = toxicity, usual class: cytotoxic;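 also: potency is read from the fitted curve at half-maximal effect; 0% = DMSO wells and -100% = cell-free medium wells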
#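 HT-1080-IDH1KD cells (IDH1 knocked down), 750/well in RPMI with 5% FBS, treated with compound 48 h at 37 degrees C. Viability by CellTiter-Glo luminescence, normalised to DMSO and no-cell wells; concentration-response curves classed.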
# DT40 TDP1 no CPT – qHTS for Inhibitors of human tyrosyl-DNA phosphodiesterase 1 (TDP1): qHTS in cells in absence of CPT | DT40 Tdp1-/- hTDP1 cells, no CPT, ATP luminescence, 48 h | Potency, µM (titrated, usually from 46.2 µM), for the others: top-dose activity change, negative = growth inhibition, actives largely listed as inhibitors | 15% of 420,000 active; also: potency is read from the fitted curve at half-maximal effect; nearly all actives have a fitted effect of over 55% in size
#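 Stably hTDP1-transfected Tdp1-null chicken DT40 cells were treated with library compounds minus camptothecin and grown for at least 48 hr at 37 °C, after which cellular ATP was quantified by luminescence.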
# TDP1 cell CPT – DT40-hTDP1 cell growth loss with CPT; chicken DT40 Tdp1-/-;hTDP1 cells + 20 nM CPT, ATP luminescence, 48 h; Potency, µM (doses to about 46.2 µM), for inactives: top-dose activity change, negative = growth inhibition, usual class: inhibitors; 12% of 420,000 active; also: potency is read from the fitted curve at half-maximal effect; nearly all actives have a fitted effect of over 55% in size
#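 Chicken DT40 Tdp1-/- cells complemented with human TDP1, 400 cells/well, exposed to compounds plus 20 nM camptothecin for at least 48 h at 37 C; viability read as ATP content by CellTiter-Glo luminescence.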
# Active calls of the source: *; u = inconclusive; x = no result given. Most compounds without a hit are left out; they make up all but 19% or so of the library. Unless noted, calls follow the shape of the dose curve; as a rule, active = well fitted curve in the direction sought with a large enough effect; inconclusive = small, poorly fitted or top-dose-only effect, or another doubt; inactive = no such curve, though single readings can be large; an effect the other way counts as inactive or inconclusive. Unless noted, % is scaled to controls: 0 for no effect and ±100 for the full control effect.
SMILES,IL1B secr inh,HT1080-NT tox,HT1080 IDH1KD tx,DT40 TDP1 no CPT,TDP1 cell CPT
c1ccc(-c2nnc(N3CCOCC3)nc2-c2ccccc2)cc1,-9.4,2.7%,-2.7%,u,16.4µM*
O=S(c1cc(Cl)cc(Cl)c1O)c1cc(Cl)cc(Cl)c1O,-67.5*,u,u,u,-6.3%
Cc1ccccc1NC(=O)NCC1CCN(c2ccc(S(=O)(=O)N3CCOCC3)cc2)CC1,-8.8,-16.0%,-1.7%,20.6µM*,23.1µM*
COc1ccc(C(CNC(=O)c2oc3cc(C)c(Cl)cc3c2C)N2CCCCC2)cc1 (stereo unspecified),22.8,8.7%,0.5%,u,13µM*
CCc1ccc(OCC(=O)NC(NC(=S)Nc2ccc(C)cc2C)C(Cl)(Cl)Cl)cc1 (stereo unspecified),-16.5,u,u,23.1µM*,u
CC1C/C(=N\NC(=S)NC(C)C)CC(C)(C)C1 (stereo unspecified),58.9,16.0%,8.0%,18.4µM*,10.3µM*
Nc1nc(Cl)cc(-c2ccccc2)n1,-50.1*,2.3%,0.0%,-15.2%,3.1%
COc1ccc(C(=O)CSc2nnc(CNC(=O)c3ccccc3)n2C)cc1,31.7,-1.8%,0.3%,-8.9%,1.1%
COc1ccc(/C=N/n2c(N)c(S(=O)(=O)c3cccs3)c3nc4ccccc4nc32)cc1OC,u,-7.6%,-7.9%,-19.7%,u
Cc1c(NN=C(C#N)C#N)c(=O)n(-c2ccccc2)n1C,-60.8*,3.3%,-1.6%,u,-84.8%
COc1ccc(-c2noc(CSc3nnc(Cc4ccccc4)n3-c3ccccc3)n2)cc1OC,x,x,x,13µM*,23.1µM*
O=C(CSc1nnnn1C1CCCCC1)Nc1ccccc1N1CCOCC1,0.0,0.2%,4.8%,-3.9%,u
COc1ccc2nc(N=NC3=C(O)CC(C)(C)CC3=O)sc2c1,140.8,-17.2%,u,5.8µM*,5.17µM*
COc1cc(/C=C(\C#N)c2ccccn2)ccc1OCC(=O)Nc1cccc(C(F)(F)F)c1,-7.2,-3.2%,-6.1%,-1.6%,0.8%
O=C(CN1CCC(c2nc3ccccc3s2)CC1)N1CCCCC1,43.2,-2.3%,2.3%,u,u
CN(C)CCN(Cc1ccco1)S(=O)(=O)c1cc2c(cc1Cl)NC(=O)CO2,x,x,x,-22.5%,2.4%
CC(C)c1cccc(NC(=O)COC(=O)c2ccccc2OCc2cccc(Br)c2)c1,x,x,x,15.8µM*,u
Cc1ccc(-c2nc(=Nc3ccccc3)sn2-c2ccccc2)cc1,x,x,x,3.16µM*,3.55µM*
Cc1cc(C)c(C)c(S(=O)(=O)NCC(=O)Nc2ccc(F)cc2)c1C,0.0,u,u,-28.8%,u
Cc1ccc(C(=O)Nc2ccc(Br)c(C(F)(F)F)c2)cc1,u,-26.5%,u,23.1µM*,u
C=CCOC1=CS(=O)(=O)N(Cc2ccc(Br)cc2)c2ccc(Br)cc21,27.4,-2.7%,3.1%,u,16.4µM*
CCN(CC)C(=O)C1CCC(CNS(=O)(=O)c2cccc3nsnc23)CC1 (stereo unspecified),19.9,-1.3%,-0.8%,-2.1%,0.6%
CCCC(=O)n1nc(-c2cccnc2)nc1NCc1ccccc1,9.5,5.3%,5.4%,-18.4%,-11.9%
O=C(CSc1cccc[n+]1[O-])N1CCc2ccccc21,16.5,-1.1%,-0.5%,12.9%,0.2%
Cc1ccc(Nc2nc(N3CCOCC3)c3ccccc3n2)cc1,-104.3*,u,-24.9%,20.6µM*,20.6µM*
O=C(Nc1ccncc1)c1cc(S(=O)(=O)N2CCCCC2)ccc1Cl,25.1,-28.9%,-12.4%,u,9.2µM*
Cc1cccc(NC(=O)CN(CC2CCCO2)C(=O)c2cc3ccccc3o2)c1C (stereo unspecified),-9.6,10.2%,7.9%,u,u
Cc1cccc(Nc2nnc(SCC(=O)NC(=O)CN3CCCC3=O)s2)c1,13.9,3.0%,5.9%,-3.3%,1.9%
